Rows were chosen to be rich in hits. Some 27% of all compounds tested hit in one or more screens of this group.
CYP2C9 act: human CYP2C9 activators, primary screen, biochemical, luminescence. recombinant CYP2C9, luciferin-H conversion; hits give high values; factor 1 = untreated enzyme, 0 = blocked. Cytochrome P450 2C9 (Homo sapiens), P11712. activation factor at 5 µM. hit rate 1.4% among 96,000;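 active = activation factor of 2 or more for CYP2C9 at a 5 µM dose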
CYP2C19 act: human CYP2C19 activators, primary screen, biochemical, luminescence. 96,000 tested, under 10 active. Cytochrome P450 2C19 (Homo sapiens), P33261. recombinant CYP2C19, luciferin-H EGE luminescence; hits give high values; 0 = fully inhibited enzyme, 1 = untreated enzyme. activation factor at 5 µM;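 active = activation factor of at least 2 at 5 µM in the primary screen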
sEH act: soluble epoxide hydrolase activators, primary screen, biochemical, human sEH | activation, % at 2 µM | purified human sEH enzymatic activity, activator screen | Bifunctional epoxide hydrolase 2 (Homo sapiens), P34913 | hit rate 0.04% among 91,000; in the data active = activation above about 37%
Target sequence (P34913 whole entry, looked up): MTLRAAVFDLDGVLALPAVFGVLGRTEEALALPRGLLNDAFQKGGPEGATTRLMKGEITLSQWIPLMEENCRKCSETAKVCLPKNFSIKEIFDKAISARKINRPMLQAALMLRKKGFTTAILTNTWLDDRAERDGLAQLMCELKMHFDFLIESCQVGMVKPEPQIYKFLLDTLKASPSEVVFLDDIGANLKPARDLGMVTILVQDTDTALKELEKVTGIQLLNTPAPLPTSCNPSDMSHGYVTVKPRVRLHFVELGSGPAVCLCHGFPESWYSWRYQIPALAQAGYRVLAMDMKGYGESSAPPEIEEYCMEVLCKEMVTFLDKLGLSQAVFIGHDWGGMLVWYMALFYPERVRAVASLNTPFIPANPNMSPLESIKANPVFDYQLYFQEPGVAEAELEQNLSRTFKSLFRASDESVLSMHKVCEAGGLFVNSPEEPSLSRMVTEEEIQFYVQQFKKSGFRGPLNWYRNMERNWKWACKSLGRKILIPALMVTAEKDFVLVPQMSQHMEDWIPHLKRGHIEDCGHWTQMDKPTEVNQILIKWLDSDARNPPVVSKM
sEH inh: soluble epoxide hydrolase inhibitors, primary screen, biochemical, human sEH; Bifunctional epoxide hydrolase 2 (Homo sapiens), P34913; recombinant human sEH enzymatic activity assay; inhibition, % at 2 µM; hit rate 0.34% among 91,000; AID 707, 2007; in the data active = inhibition above about 80%
CYP2C9 inhib: blockers of cytochrome P450 2C9 activity – biochemical, luminescence, ADME assay, primary screen. P11712. CYP2C9 Supersomes, luciferin-H conversion. hit rate 20% among 96,000. AID 777, 2007. inhibition, % at 5 µM;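 active = blocking of liver enzyme CYP2C9 beyond about 50% at 5 µM, limit read from the data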
CYP2C19 inh: blockers of cytochrome P450 2C19 activity – biochemical, luminescence, ADME assay, primary screen; P33261; CYP2C19 Supersomes, luciferin-H EGE luminescence, 30 min; inhibition, % at 5 µM; hit rate 21% among 96,000;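 active = CYP2C19 inhibition above a set limit at 5 µM in the primary screen, cut at about 50% in these data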
Numbers stand for hits.

For Cc1ccccc1NC(=S)NCc1ccc2c(c1)OCO2 the results were CYP2C9 act inactive, CYP2C19 act inactive, sEH act inactive, sEH inh inactive, CYP2C9 inhib inactive and CYP2C19 inh 90.
Screening N#CC1(Cc2ccc(Cl)cc2)c2ccccc2C=CN1C(=O)c1ccccc1 (stereo unspecified) returned CYP2C9 act inactive, CYP2C19 act inactive, sEH act inactive, sEH inh inactive, CYP2C9 inhib 93 and CYP2C19 inh 96.
`COc1ccc(OCC(=O)c2c(O)c3ccccc3oc2=O)cc1` gave CYP2C9 act inactive, CYP2C19 act inactive, sEH act inactive, sEH inh inactive, CYP2C9 inhib 78.1 and CYP2C19 inh inactive.
CCOC(=O)C1CCN(C(=O)CN(c2cc(OC)ccc2OC)S(=O)(=O)c2ccccc2)CC1 was read as CYP2C9 act inactive, CYP2C19 act inactive, CYP2C9 inhib inactive and CYP2C19 inh inactive.
Screening Fc1ccc(NC(=S)Nc2ccc(F)c(Cl)c2)cc1Cl returned CYP2C9 act inactive, CYP2C19 act inactive, sEH act inactive, sEH inh inactive, CYP2C9 inhib 86.4 and CYP2C19 inh 97.5.
For COc1c(C)cccc1C(=O)Nc1ccc(CN2CCOCC2)cc1 the results were CYP2C9 act inactive, CYP2C19 act inactive, sEH act inactive, sEH inh inactive, CYP2C9 inhib inactive and CYP2C19 inh inactive.
For CCCC(=O)c1ccc(N2CCCC2)c(F)c1 the results were sEH act inactive and sEH inh inactive.
CCOC(=O)c1c(-c2ccco2)csc1NC(=O)CSc1nnc(N)s1 was read as CYP2C9 act inactive, CYP2C19 act inactive, sEH act inactive, sEH inh inactive, CYP2C9 inhib 56.6 and CYP2C19 inh inactive.
For CC12CC(c3ccccc3O1)C(C(=O)NCc1ccccc1)C(=O)N2 (stereo unspecified) the results were CYP2C9 act inactive, CYP2C19 act inactive, sEH act inactive, sEH inh inactive, CYP2C9 inhib inactive and CYP2C19 inh 60.
O=C(NC(Cc1ccccc1)c1ccc2c(c1)OCCCO2)c1ccccc1 (stereo unspecified) was read as CYP2C9 act inactive, CYP2C19 act inactive, sEH act inactive, sEH inh inactive, CYP2C9 inhib 65 and CYP2C19 inh inactive.
Nn1c(COc2ccccc2)nc2ccccc2c1=O was read as CYP2C9 act inactive, CYP2C19 act inactive, sEH act inactive, sEH inh inactive, CYP2C9 inhib inactive and CYP2C19 inh 52.
Screening COc1cc(CNc2ccc3[nH]c(=O)[nH]c3c2)ccc1OCC(=O)NC(C)(C)C returned CYP2C9 act inactive, CYP2C19 act inactive, sEH act inactive, sEH inh inactive, CYP2C9 inhib inactive and CYP2C19 inh inactive.
Cc1cc2c(=O)n(CC(=O)N3CCN(c4ccccc4)CC3)cnc2s1 was read as CYP2C9 act inactive, CYP2C19 act inactive, sEH act inactive, sEH inh inactive, CYP2C9 inhib inactive and CYP2C19 inh inactive.
`Cc1ccc(C(=O)Nc2ccc3c(c2)OCO3)cc1S(=O)(=O)N1CCCC1` gave CYP2C9 act inactive, CYP2C19 act inactive, sEH act inactive, sEH inh inactive, CYP2C9 inhib 58 and CYP2C19 inh inactive.
`Cc1c(Cl)cccc1-n1nnnc1-c1cccs1` gave CYP2C9 act inactive, CYP2C19 act inactive, CYP2C9 inhib inactive and CYP2C19 inh 96.
For CCOC(=O)N1CCN(Cc2nc(N)nc(Nc3ccc(OC)cc3)n2)CC1 the results were CYP2C9 act inactive, CYP2C19 act inactive, sEH act inactive, sEH inh inactive, CYP2C9 inhib inactive and CYP2C19 inh inactive.
Screening COc1cccc(C(=O)NCC(=O)N2CCC(C)CC2)c1 returned CYP2C9 act inactive, CYP2C19 act inactive, sEH act inactive, sEH inh inactive, CYP2C9 inhib inactive and CYP2C19 inh inactive.
`COC(=O)c1cccc(NC(=O)C2COc3ccccc3O2)c1C` (stereo unspecified) gave CYP2C9 act inactive, CYP2C19 act inactive, CYP2C9 inhib inactive and CYP2C19 inh 64.0.
C(=N\Nc1nc(Nc2ccccc2)nc(N2CCOCC2)n1)/c1c[nH]c2ccccc12 was read as CYP2C9 act inactive, CYP2C19 act inactive, sEH act inactive, sEH inh inactive, CYP2C9 inhib 87.5 and CYP2C19 inh 99.9.
For Cc1c(C(=O)N2CCN(c3ccccc3F)CC2)sc2ncn(CC(=O)N3CCOCC3)c(=O)c12 the results were CYP2C9 act inactive, CYP2C19 act inactive, sEH act inactive, sEH inh inactive, CYP2C9 inhib inactive and CYP2C19 inh inactive.
Screening Cc1cc(C(=O)OCC(=O)Nc2ccccc2F)c(C)o1 returned CYP2C9 act inactive, CYP2C19 act inactive, sEH act inactive, sEH inh inactive, CYP2C9 inhib inactive and CYP2C19 inh inactive.
For Cc1ccc(C(=O)c2coc3ccc(O)c(CN4CCN(C)CC4)c23)cc1 the results were CYP2C9 act inactive, CYP2C19 act inactive, sEH act inactive, sEH inh inactive, CYP2C9 inhib inactive and CYP2C19 inh 78.5.
For COc1ccccc1-c1cn(S(=O)(=O)c2ccc(F)cc2)nc1N the results were CYP2C9 act inactive, CYP2C19 act inactive, sEH act inactive, sEH inh inactive, CYP2C9 inhib 86.1 and CYP2C19 inh 96.7.
For COc1ccc(S(=O)(=O)NCc2ccccn2)cc1Cl the results were CYP2C9 act 3.2, CYP2C19 act inactive, sEH act inactive, sEH inh inactive, CYP2C9 inhib inactive and CYP2C19 inh 92.1.
Cc1nnc(SCC(=O)Nc2ccc(S(=O)(=O)N3CCCC3)cc2)n1N was read as CYP2C9 act inactive, CYP2C19 act inactive, sEH act inactive, sEH inh inactive, CYP2C9 inhib inactive and CYP2C19 inh inactive.
COC(=O)C1C2C=CC3(CN(CC4CCCO4)C(=O)C13)O2 (stereo unspecified) was read as CYP2C9 act inactive, CYP2C19 act inactive, sEH act inactive, sEH inh inactive, CYP2C9 inhib inactive and CYP2C19 inh inactive.
`CC1=CC(C)(C)N=C(Nc2ccc(C)cc2)S1` gave CYP2C9 act inactive, CYP2C19 act inactive, CYP2C9 inhib inactive and CYP2C19 inh 76.
Screening Cc1cc(C(=O)O)c(CSCc2cc(C(=O)O)oc2C)o1 returned CYP2C9 act inactive, CYP2C19 act inactive, sEH act inactive, sEH inh inactive, CYP2C9 inhib inactive and CYP2C19 inh inactive.
For COCCCn1c(SCC(=O)Nc2cccc(C(=O)OC)c2)nnc1-c1ccncc1 the results were CYP2C9 act inactive, CYP2C19 act inactive, sEH act inactive, sEH inh inactive, CYP2C9 inhib 79 and CYP2C19 inh 81.

From PubChem BioAssay
